Laboratory results published in PubChem BioAssay AID1578 (Sanford-Burnham Center for Chemical Genomics, 2009).
In all, about 290,000 compounds went through this assay and about 3,000 (1%) were called active. No stated cut-off is given here; in the data, active means inhibition mostly above about 36% (no sharp cut-off); inactive means mostly below about 34%. The entries come from a sample that favours actives as a whole.

Assay: NOD1 signaling inhibitors, primary screen, cell-based, luminescence, uHTS (AID 1578);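 further: HEK-293T reporter cells stimulated with the NOD1 agonist gamma-tri-DAP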
Conditions: NOD1-driven NF-kB luciferase reporter cells, at 4 µM, active compounds read high
In the case of `CC(=O)c1c(C)[nH]c(C(=O)OCC(=O)Nc2ccc([N+](=O)[O-])cc2Cl)c1C`, the inhibition is reported as -9% (inactive).
With `O=C(O)CCn1c(SCCOc2ccccc2)nc2ccccc21` the inhibition was -29.9% (inactive).
For `CCCCCc1ccc(-c2ccc(/C=C/C(=O)O)cc2)nc1`, the inhibition was -27.7% (inactive).
In the case of `Cc1c(C(=O)N2CCN(c3ccccc3F)CC2)oc2c1C(=O)CC(C)(C)C2`, the inhibition is reported as 0% (inactive).
With `COc1ccccc1NC(=O)C(=O)N/N=C/c1ccc([N+](=O)[O-])s1` the inhibition was 74.8% (active).
With `CCn1c(=N)n(CC(O)c2ccco2)c2ccccc21` (stereo not drawn) the inhibition was 11% (inactive).
For `CCOc1ccc(S(=O)(=O)N2CCCC(C(=O)N3CCN(CC)CC3)C2)cc1Cl` (stereo not drawn), the inhibition was -13.6% (inactive).
For `CCC/C(C)=C/c1ccc(CC)cn1`, the inhibition was 12.7% (inactive).
With `COc1ccc(OC)c(NC(=O)c2nnn(Cc3ccccc3C)c2N)c1` the inhibition was -33.8% (inactive).
In the case of `COc1cc(SC)ccc1C(=O)Nc1ccc(Cl)cn1`, the inhibition is reported as 16.3% (inactive).
In the case of `Oc1[nH]c2ccc(Br)cc2c1N=NC(=S)Nc1ccc(F)cc1`, the inhibition is reported as -7.9% (inactive).
In the case of `O=C(O)c1ccc(CNCc2cccc(Oc3ccccc3)c2)cc1`, the inhibition is reported as -4.9% (inactive).
With `O=C(Nc1ccccc1)C1(c2ccccc2)CC1(Cl)Cl` (stereo not drawn) the inhibition was -28.2% (inactive).
With `CNC(=O)c1ccc(-c2ccccc2)s1` the inhibition was -12.7% (inactive).
With `CCN(CC)c1ccc(/C=N/Nc2nc3ccccc3[nH]2)cc1` the inhibition was 105% (active).
With `c1ccc2c(c1)oc1c(NCc3ccc4c(c3)OCO4)ncnc12` the inhibition was 66.2% (active).
In the case of `COc1cccc(CNC(=O)C(C)n2nc(C)n3c(cc4occc43)c2=O)c1` (stereo not drawn), the inhibition is reported as -11.7% (inactive).
With `COC(=O)c1ccccc1NC(=O)Nc1cc(C)ccn1` the inhibition was -16.6% (inactive).
With `Cc1ccc(-c2nc(-c3ccccn3)no2)cc1Cl` the inhibition was 71.4% (active).
For `CCCc1[nH][nH]c(=O)c1C(c1ccc(Cl)cc1)C(C#N)C#N` (stereo not drawn), the inhibition was 3.7% (inactive).
With `COc1ccccc1N1CCN(C(=O)CN2C(=O)C3CCCCC3C2=O)CC1` (stereo not drawn) the inhibition was -30.6% (inactive).
For `CC(=O)OC(C(=O)NC1CCCCC1)c1ccc(Cl)c(Cl)c1` (stereo not drawn), the inhibition was -34.6% (inactive).
In the case of `Cc1cc(OCc2ccc(C(=O)n3cccn3)o2)ccc1Cl`, the inhibition is reported as -24.5% (inactive).
In the case of `CC1=C/C(=N\NC(=S)Nc2cccnc2)CC(C)(C)C1`, the inhibition is reported as 43.4% (active).
For `O=C(Nc1nc2cc3c(cc2s1)OCCO3)c1cccc(N2C(=O)CCC2=O)c1`, the inhibition was -14.7% (inactive).
For `Cc1ccccc1NC(=O)c1ccc2nccnc2c1`, the inhibition was -15.6% (inactive).
With `CC(=O)Oc1ccc(N2C(=O)C3C4C=CC(CO)(O4)C3C2=O)cc1` (stereo not drawn) the inhibition was -9.3% (inactive).
With `Cc1ccc(OC(=O)c2ccncc2)c(C)c1` the inhibition was -45.8% (inactive).
